The values that follow come from the supplement of paper PMC8975748.

Structures are written as SMILES. Where a name gives a salt, the structure may show the parent alone.

For the first test, the system named is Saccharomyces cerevisiae BY4741 SeMeCo community. Description: z-score of subpopulation abundance vs DMSO median, subpopulation auxotrophic for HU; higher = larger share of this subpopulation than in DMSO controls. The conditions noted are these: 10 µM; 24 h; SM minimal medium; subpopulation (auxotrophy): HU. Summed up: (§1)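 Subpopulation abundance was reported as a z-score against the median of vehicle wells. The Saccharomyces cerevisiae BY4741 community, carrying four plasmids that each restored one auxotrophy and encoded a distinct fluorescent protein, was grown 24 h in minimal SM medium in 384-well plates holding library drugs at 10 µM final. Cells were paraformaldehyde-fixed and imaged by automated confocal microscopy, with single-auxotroph fluorescent strains used for thresholds and autofluorescence correction.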
On to `C[C@]12CC[C@@H]3c4ccc(O)cc4C[C@@H](CCCCCCCCC[S+]([O-])CCCC(F)(F)C(F)(F)F)[C@H]3[C@@H]1CC[C@@H]2O` (some centres not stated) [Fulvestrant], for which the “z-score of subpopulation abundance” value came out at 0.88.

For `CNCCCN1c2ccccc2CCc2ccccc21` [Desipramine Hydrochloride], the “z-score of subpopulation abundance” value was -0.04.

Turning to `Oc1ccc([C@H]2COc3cc(O)ccc3C2)cc1` [Equol], the “z-score of subpopulation abundance” value was -0.01.

Consider `Cc1[nH]c(=O)c(C#N)cc1-c1ccncc1` [Milrinone], for which the “z-score of subpopulation abundance” value was -0.62.

Regarding `Cc1ccc(O)c([C@H](CCN(C(C)C)C(C)C)c2ccccc2)c1` [Tolterodine tartrate], the “z-score of subpopulation abundance” value was 0.88.

On to `CCN(CC)CCOC(=O)c1ccc(N)cc1` [Procaine], for which the “z-score of subpopulation abundance” value is 0.81.

Regarding `O=C(O)c1cc(/N=N/c2ccc(O)c(C(=O)O)c2)ccc1O` [Olsalazine Sodium], the “z-score of subpopulation abundance” value is -0.74.

Regarding `CCC(C)(Oc1ccc(C2(c3ccc(OC(C)(CC)C(=O)O)cc3)CCCCC2)cc1)C(=O)O` (configuration not stated) [Clinofibrate], the “z-score of subpopulation abundance” value is 0.11.

Consider `CN(C)[C@@H]1C(=O)C(C(N)=O)=C(O)[C@@]2(O)C(=O)C3=C(O)c4c(O)ccc(Cl)c4[C@@H](O)[C@H]3C[C@@H]12` [Demeclocycline HCl], for which the “z-score of subpopulation abundance” value was -0.34.

`COc1cc2c(cc1OC)C(=O)C(CC1CCN(Cc3ccccc3)CC1)C2` (configuration not stated) [Donepezil]: the “z-score of subpopulation abundance” value was -0.92.

For the molecule `NC(=O)[C@@H]1CC[C@@H]2CN1C(=O)N2OS(=O)(=O)O` [Avibactam sodium], the “z-score of subpopulation abundance” value is -0.2.

With `CN1[C@@H]2CC[C@H]1C[C@@H](OC(c1ccccc1)c1ccccc1)C2` [Benztropine mesylate], the “z-score of subpopulation abundance” value is -0.54.

With `C#C[C@]1(O)CC[C@H]2[C@@H]3CCC4=CCCC[C@@H]4[C@H]3CC[C@@]21C` [Lynestrenol], the “z-score of subpopulation abundance” value was determined as 0.4.

Take `CC(C)(C)C(=O)OCOC(=O)[C@@H]1N2C(=O)[C@@H](/N=C/N3CCCCCC3)[C@H]2SC1(C)C` [Pivmecillinam hydrochloride]: the “z-score of subpopulation abundance” value is -0.03.

For the molecule `OC(c1ccccc1)(c1ccccc1)C12CC[N+](CCOCc3ccccc3)(CC1)CC2` [Umeclidinium bromide], the “z-score of subpopulation abundance” value was -0.27.

Consider `OCc1ccccc1O[C@@H]1O[C@H](CO)[C@@H](O)[C@H](O)[C@H]1O` [Salicin], for which the “z-score of subpopulation abundance” value was -0.9.

Turning to `CN(C)CCc1c[nH]c2ccc(Cn3cncn3)cc12` [Rizatriptan Benzoate], the “z-score of subpopulation abundance” value was -0.96.

Take `OCCN(CCO)c1nc(N2CCCCC2)c2nc(N(CCO)CCO)nc(N3CCCCC3)c2n1` [Dipyridamole]: the “z-score of subpopulation abundance” value is -7.22.

As to `CC(=O)[C@@]1(O)CC[C@H]2[C@@H]3C[C@H](C)C4=CC(=O)CC[C@]4(C)[C@H]3CC[C@@]21C` [Medroxyprogesterone], the “z-score of subpopulation abundance” value is 0.01.

As to `CC[N+](CC)(CC)CC` [Tetraethylammonium bromide], the “z-score of subpopulation abundance” value is -0.09.

As for `CCC1(c2ccccc2)C(=O)NCNC1=O` [Primidone], the “z-score of subpopulation abundance” value is 0.35.

Consider `CCCCOc1cc(C(=O)OCCN(CC)CC)ccc1N` [Oxybuprocaine HCl], for which the “z-score of subpopulation abundance” value amounted to 0.6.

As for `C[N+]1(C)[C@@H]2CC[C@H]1C[C@@H](OC(=O)C(O)c1ccccc1)C2` (some centres not stated) [Homatropine Methylbromide], the “z-score of subpopulation abundance” value was found to be 0.05.

A further test has the same test system. Description: z-score of subpopulation abundance vs DMSO median, subpopulation auxotrophic for UM; higher = larger share of this subpopulation than in DMSO controls. The conditions noted are these: 10 µM; 24 h; SM minimal medium; subpopulation (auxotrophy): UM. Summed up:
as §1
`Nc1nc(O)c2ncn(CCC(CO)CO)c2n1` [Penciclovir]: the “z-score of subpopulation abundance” value was found to be 0.66.

On to `C=CC(C)(O)CCC=C(C)C` (configuration not stated) [Linalool], for which the “z-score of subpopulation abundance” value came out at 0.7.

In the case of `O=C(N[C@H](CO)[C@H](O)c1ccc([N+](=O)[O-])cc1)C(Cl)Cl` [Chloramphenicol], the “z-score of subpopulation abundance” value is -0.39.

With `CCCN1CCCC[C@H]1C(=O)Nc1c(C)cccc1C` [Ropivacaine], the “z-score of subpopulation abundance” value was -0.14.

Consider `Cc1onc(-c2ccccc2)c1-c1ccc(S(N)(=O)=O)cc1` [Valdecoxib], for which the “z-score of subpopulation abundance” value is -0.64.

As to `COc1ccccc1N1CCN(CCCNc2cc(=O)n(C)c(=O)n2C)CC1` [Urapidil HCl], the “z-score of subpopulation abundance” value worked out at 0.

For the molecule `O=C(O)c1cc(-c2ccc(F)cc2F)ccc1O` [Diflunisal], the “z-score of subpopulation abundance” value is -3.18.

As to `Cc1nc(=O)c2cc(CN(C)c3ccc(C(=O)N[C@@H](CCC(=O)O)C(=O)O)s3)ccc2[nH]1` [Raltitrexed], the “z-score of subpopulation abundance” value is -2.8.

`CC(C)Cc1ccc(C(C)C(=O)O)cc1` (configuration not stated) [Ibuprofen Lysine]: the “z-score of subpopulation abundance” value was -4.66.

For the molecule `C[C@]12CC[C@@H]3c4ccc(O)cc4C[C@@H](CCCCCCCCC[S+]([O-])CCCC(F)(F)C(F)(F)F)[C@H]3[C@@H]1CC[C@@H]2O` (some centres not stated) [Fulvestrant], the “z-score of subpopulation abundance” value was found to be 0.53.

Take `COc1ccc(NS(=O)(=O)c2ccc(N)cc2)nn1` [Sulfamethoxypyridazine]: the “z-score of subpopulation abundance” value stood at 0.13.

Turning to `CNCCCN1c2ccccc2CCc2ccccc21` [Desipramine Hydrochloride], the “z-score of subpopulation abundance” value is -0.43.

As for `Oc1ccc([C@H]2COc3cc(O)ccc3C2)cc1` [Equol], the “z-score of subpopulation abundance” value turned out to be 0.05.

In the case of `Cc1[nH]c(=O)c(C#N)cc1-c1ccncc1` [Milrinone], the “z-score of subpopulation abundance” value was -0.1.

With `CCN(CC)CCOC(=O)c1ccc(N)cc1` [Procaine], the “z-score of subpopulation abundance” value amounted to 0.14.

Consider `O=C(O)c1cc(/N=N/c2ccc(O)c(C(=O)O)c2)ccc1O` [Olsalazine Sodium], for which the “z-score of subpopulation abundance” value is -1.01.

With `CCC(C)(Oc1ccc(C2(c3ccc(OC(C)(CC)C(=O)O)cc3)CCCCC2)cc1)C(=O)O` (configuration not stated) [Clinofibrate], the “z-score of subpopulation abundance” value is -2.08.

As to `CN(C)[C@@H]1C(=O)C(C(N)=O)=C(O)[C@@]2(O)C(=O)C3=C(O)c4c(O)ccc(Cl)c4[C@@H](O)[C@H]3C[C@@H]12` [Demeclocycline HCl], the “z-score of subpopulation abundance” value was -0.64.

Turning to `COc1cc2c(cc1OC)C(=O)C(CC1CCN(Cc3ccccc3)CC1)C2` (configuration not stated) [Donepezil], the “z-score of subpopulation abundance” value is -0.49.

Take `CCn1cc(C(=O)O)c(=O)c2cc(F)c(N3CCNCC3)nc21` [Enoxacin]: the “z-score of subpopulation abundance” value was -0.47.

Consider `NC(=O)[C@@H]1CC[C@@H]2CN1C(=O)N2OS(=O)(=O)O` [Avibactam sodium], for which the “z-score of subpopulation abundance” value amounted to 0.5.

Turning to `CN1[C@@H]2CC[C@H]1C[C@@H](OC(c1ccccc1)c1ccccc1)C2` [Benztropine mesylate], the “z-score of subpopulation abundance” value is -0.32.

`C#C[C@]1(O)CC[C@H]2[C@@H]3CCC4=CCCC[C@@H]4[C@H]3CC[C@@]21C` [Lynestrenol]: the “z-score of subpopulation abundance” value was found to be 0.5.

Turning to `CC(C)(C)C(=O)OCOC(=O)[C@@H]1N2C(=O)[C@@H](/N=C/N3CCCCCC3)[C@H]2SC1(C)C` [Pivmecillinam hydrochloride], the “z-score of subpopulation abundance” value was -0.01.

For the molecule `OC(c1ccccc1)(c1ccccc1)C12CC[N+](CCOCc3ccccc3)(CC1)CC2` [Umeclidinium bromide], the “z-score of subpopulation abundance” value is -1.45.

For the molecule `OCc1ccccc1O[C@@H]1O[C@H](CO)[C@@H](O)[C@H](O)[C@H]1O` [Salicin], the “z-score of subpopulation abundance” value was -0.29.

With `CN(C)CCc1c[nH]c2ccc(Cn3cncn3)cc12` [Rizatriptan Benzoate], the “z-score of subpopulation abundance” value is -1.14.

For the molecule `OCCN(CCO)c1nc(N2CCCCC2)c2nc(N(CCO)CCO)nc(N3CCCCC3)c2n1` [Dipyridamole], the “z-score of subpopulation abundance” value was -8.15.

Take `Cn1nnnc1SCC1=C(C(=O)O)N2C(=O)[C@@H](NC(=O)[C@H](OC=O)c3ccccc3)[C@H]2SC1` [Cefamandole nafate]: the “z-score of subpopulation abundance” value worked out at 2.08.

As to `CC(=O)[C@@]1(O)CC[C@H]2[C@@H]3C[C@H](C)C4=CC(=O)CC[C@]4(C)[C@H]3CC[C@@]21C` [Medroxyprogesterone], the “z-score of subpopulation abundance” value was -0.35.

For `CC[N+](CC)(CC)CC` [Tetraethylammonium bromide], the “z-score of subpopulation abundance” value is 0.12.

Regarding `CCC1(c2ccccc2)C(=O)NCNC1=O` [Primidone], the “z-score of subpopulation abundance” value amounted to 0.54.

As to `CCCCOc1cc(C(=O)OCCN(CC)CC)ccc1N` [Oxybuprocaine HCl], the “z-score of subpopulation abundance” value is -0.55.

As to `C[N+]1(C)[C@@H]2CC[C@H]1C[C@@H](OC(=O)C(O)c1ccccc1)C2` (some centres not stated) [Homatropine Methylbromide], the “z-score of subpopulation abundance” value worked out at 0.8.
